# Changes are numbered by the printed parent chain.
# Key:
# Assay in all cases: HT-SELEX; high values mean tight binding
# Conditions in all cases: protein: recombinant; vector His6-GST; dsDNA, one strand shown
# [1] = molecular target: T1, SALL4 ZFC4 WT (HT-SELEX) (Mus musculus, UniProt Q8BX22 870-940)
# T1 sequence: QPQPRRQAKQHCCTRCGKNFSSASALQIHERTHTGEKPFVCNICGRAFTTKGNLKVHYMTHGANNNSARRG
# Method in brief: (§1)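 DNA from a random library (1.5 µg in the first cycle, 200 ng afterwards) was incubated with purified recombinant mouse SALL4 zinc finger cluster 4, residues 870–940 (1 µg), for 10 min at room temperature in 100 µl buffer: 10 mM Tris–HCl pH 7.5, 50 mM NaCl, poly(dI-dC), DTT. Bound complexes were pulled down on Ni2+ beads, washed and PCR-amplified, and the selection was repeated for up to 6 cycles in triplicate. MiSeq reads were scanned for 6-mers, and binding signal is each canonical k-mer's read fraction as fold change over the initial random library.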
# [2] = molecular target: T2, SALL4 ZFC4 R900W (HT-SELEX) (Mus musculus, UniProt Q8BX22 870-940, R900W)
# T2 sequence: T1 sequence with R31W
# Method in brief: as §1
# [3] = molecular target: T3, SALL4 ZFC4 G921D (HT-SELEX) (Mus musculus, UniProt Q8BX22 870-940, G921D)
# T3 sequence: T1 sequence with G52D
# Method in brief: as §1
Sequence,binding signal [1] [fold-change vs cycle 0],binding signal [2] [fold-change vs cycle 0],binding signal [3] [fold-change vs cycle 0]
TACTAA,2.076 ± 0.0175,2.12 ± 0.0758,1.87 ± 0.135
AGGTCA,0.772 ± 0.0359,0.893 ± 0.023,0.972 ± 0.0353
CTCGGA,0.396 ± 0.0242,0.468 ± 0.0145,0.589 ± 0.0706
TACCCA,0.781 ± 0.0395,0.882 ± 0.0184,0.886 ± 0.035
GTCCAC,0.374 ± 0.044,0.454 ± 0.026,0.569 ± 0.0681
GTAGAC,0.684 ± 0.0405,0.821 ± 0.033,0.891 ± 0.0118
AACAGG,0.801 ± 0.0521,0.937 ± 0.0272,0.942 ± 0.0148
ACTCCG,0.4 ± 0.00858,0.466 ± 0.0288,0.594 ± 0.0678
ACCCAG,0.455 ± 0.0148,0.526 ± 0.0133,0.628 ± 0.0574
TTCGAA,1.05 ± 0.0775,1.14 ± 0.0752,1.15 ± 0.0514
AATCGT,1.18 ± 0.0336,1.21 ± 0.0227,1.23 ± 0.0244
GAGCTC,0.338 ± 0.0166,0.439 ± 0.0575,0.585 ± 0.0582
GCAAAA,0.804 ± 0.0195,0.786 ± 0.0174,0.873 ± 0.0736
CCTGAA,0.792 ± 0.0306,0.933 ± 0.0447,0.951 ± 0.0276
CGCTTA,0.535 ± 0.019,0.58 ± 0.0258,0.684 ± 0.061
TATTAA,5.02 ± 0.457,2.69 ± 0.232,2.25 ± 0.285
AGATCA,1.29 ± 0.0762,1.44 ± 0.0715,1.46 ± 0.0921
GTAGGA,0.827 ± 0.0404,0.946 ± 0.029,0.948 ± 0.0466
AAAACA,1.61 ± 0.0773,1.67 ± 0.055,1.55 ± 0.0435
CGAGTA,0.742 ± 0.0199,0.848 ± 0.0261,0.87 ± 0.0313

Sequence,binding signal [1] [fold-change vs cycle 0],binding signal [2] [fold-change vs cycle 0],binding signal [3] [fold-change vs cycle 0]
ACATGC,0.613 ± 0.0259,0.7108 ± 0.0052,0.774 ± 0.017
CACTAG,0.821 ± 0.0388,0.968 ± 0.0358,0.987 ± 0.027
GACGTC,0.306 ± 0.00649,0.386 ± 0.024,0.522 ± 0.0468
GATGCA,0.68 ± 0.0339,0.75 ± 0.0294,0.848 ± 0.0393
CCCATA,0.844 ± 0.0635,0.917 ± 0.0435,0.905 ± 0.0367
CGGAAC,0.339 ± 0.0284,0.417 ± 0.0399,0.524 ± 0.0677
CCAGTA,0.785 ± 0.049,0.922 ± 0.0301,0.962 ± 0.0332
CAACCC,0.417 ± 0.0301,0.488 ± 0.0225,0.582 ± 0.0463
GTGATA,1.42 ± 0.0582,1.47 ± 0.0649,1.39 ± 0.0928
AGGAAA,1.31 ± 0.0867,1.43 ± 0.085,1.35 ± 0.118
ATATAG,2.33 ± 0.245,1.9 ± 0.143,1.74 ± 0.201
ACTCTA,1.37 ± 0.0421,1.48 ± 0.0703,1.43 ± 0.113
AGTTAA,1.95 ± 0.0954,2.13 ± 0.114,1.84 ± 0.201
TAGACA,1.18 ± 0.0561,1.3 ± 0.0829,1.28 ± 0.0805
ATGAGA,1.52 ± 0.0648,1.6 ± 0.0511,1.48 ± 0.107
AACTGG,0.7531 ± 0.00684,0.889 ± 0.0264,0.904 ± 0.0346
AAAGGA,1.36 ± 0.0473,1.57 ± 0.109,1.44 ± 0.105
ACCAGC,0.312 ± 0.0135,0.369 ± 0.00921,0.497 ± 0.0437
ATTGGC,0.461 ± 0.0252,0.5 ± 0.0137,0.665 ± 0.0716
AGTTCG,0.647 ± 0.0383,0.741 ± 0.0101,0.828 ± 0.0183

Sequence,binding signal [1] [fold-change vs cycle 0],binding signal [2] [fold-change vs cycle 0],binding signal [3] [fold-change vs cycle 0]
AAACAT,1.93 ± 0.14,1.88 ± 0.0797,1.72 ± 0.14
CAGATC,0.723 ± 0.0477,0.849 ± 0.0155,0.964 ± 0.0486
AAATTC,1.76 ± 0.142,1.66 ± 0.0813,1.58 ± 0.109
GTACAA,1.14 ± 0.0399,1.26 ± 0.0443,1.22 ± 0.0489
ACACAT,1.25 ± 0.0206,1.33 ± 0.0439,1.32 ± 0.0216
TAATGA,2.15 ± 0.16,2.16 ± 0.14,1.9 ± 0.22
CCTGTC,0.437 ± 0.00717,0.533 ± 0.0129,0.619 ± 0.0538
AGTTTG,1.14 ± 0.0447,1.23 ± 0.039,1.22 ± 0.0352
ATCAGG,0.876 ± 0.0408,0.991 ± 0.0415,1 ± 0.0437
CAGACG,0.352 ± 0.0274,0.442 ± 0.0268,0.571 ± 0.085
GGAAAC,0.775 ± 0.0365,0.874 ± 0.0459,0.9097 ± 0.00842
AAATGT,1.68 ± 0.0685,1.7 ± 0.0668,1.58 ± 0.133
ATCGAA,1.17 ± 0.0408,1.16 ± 0.0416,1.2 ± 0.0145
ACTACT,1.38 ± 0.0657,1.52 ± 0.107,1.43 ± 0.121
AGGGAA,0.891 ± 0.0417,1.01 ± 0.045,0.989 ± 0.0164
CAACGG,0.353 ± 0.0289,0.419 ± 0.0235,0.526 ± 0.0596
CGGGTA,0.363 ± 0.0204,0.435 ± 0.0153,0.521 ± 0.0456
ATTAGA,2.12 ± 0.0407,2.08 ± 0.0537,1.85 ± 0.125
GTTCCA,0.74 ± 0.03,0.862 ± 0.0102,0.915 ± 0.0401
GAATCA,1.35 ± 0.0589,1.45 ± 0.0456,1.38 ± 0.0555
